Measurements from PubChem BioAssay AID720706 (Broad Institute, 2013).
About 5,500 (1.6%) of roughly 350,000 compounds were called active.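 The calls were made as follows: active = significant combined selectivity score with lowered wild-type GFP, culture density cut under 30%, mutant RFP and density less affected; inactive = any of these conditions unmet.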 Shown is part of a subset that was picked to be rich in actives.

Experiment: reduced GFP signal of wild-type E. coli, primary screen, bacterial rRNA inhibitor project, GFP/RFP fluorescence, OD600, single point (AID 720706)
Conditions: E. coli WT GFP vs humanized-ribosome RFP mutants, 24 h; GFP signal change (wild-type ribosome): stronger effect = lower value, DMSO median 0, no signal -100; OD600 change: measured here: OD600 growth, DMSO median 0, no signal -100; RFP signal change: measured here: RFP humanized mutant strains, DMSO median 0, no signal -100, concentration not given here

Structure (SMILES)	GFP signal change (wild-type ribosome)	OD600 change [%]	RFP signal change [%]
Cc1ccc(CNC(=O)c2cc(-c3ccccc3C)n(CC3CC(c4cccc([N+](=O)[O-])c4)=NO3)n2)cc1 (centres undefined)	6.99% (inactive)	10.7	-2.49
COc1ccc(-n2cnnc2SCC(=O)Nc2cccc(S(N)(=O)=O)c2)cc1	5.58% (inactive)	7.26	-1.5
C[C@@H]1CCCCO[C@H](CN(C)C)[C@H](C)CN([C@@H](C)CO)C(=O)c2cc(NS(=O)(=O)c3cn(C)cn3)ccc2O1	3.31% (inactive)	6.19	-1.01
O=C(NCc1nnc(SCC(=O)N2CCC(Cc3ccccc3)CC2)o1)c1ccco1	-22.9% (active)	-18.5	-1.19
CO[C@@H]1CN(C)C(=O)c2ccc(NS(=O)(=O)c3ccc(Cl)cc3)cc2OC[C@@H](C)N(C)C[C@@H]1C	-0.718% (inactive)	1.84	-0.00025
COc1ccccc1NC(=O)N[C@H]1CC[C@@H](CCn2cc(C3(O)CCCC3)nn2)O[C@@H]1CO	-0.097% (inactive)	0.829	-2.3
O=C(/C=C/c1cn(-c2ccccc2)nc1-c1ccc2c(c1)OCCO2)NCCCN1CCOCC1	-59.2% (inactive)	-80.4	-18.1
COc1ccc(-c2cn(CC[C@@H]3CC[C@@H](NS(=O)(=O)c4ccccc4C)[C@H](CO)O3)nn2)cc1	-0.161% (inactive)	0.015	1.23
O=C(NCc1ccccc1Cl)NC(=O)c1csc([N+](=O)[O-])c1	12.9% (inactive)	2.99	1.52
CCNC(=S)N1CCN(CCN=CC2=C(O)CC(C)(C)CC2=O)CC1	9.96% (inactive)	0.25	-7.06
Cc1noc(C)c1S(=O)(=O)Nc1ccc2c(c1)C(=O)N([C@@H](C)CO)C[C@@H](C)[C@@H](CN(C)S(=O)(=O)c1ccccc1)OCCCC[C@H](C)O2	-1.55% (inactive)	-7.72	-2
Cc1ccc(-c2ccc([C@H]3[C@H]4CN(S(=O)(=O)c5cccc(F)c5)CC(=O)N4[C@H]3CO)cc2)cc1	1.77% (inactive)	8.11	-0.692
COc1ccc(S(=O)(=O)Nc2ccc3c(c2)CC(=O)N([C@H](C)CO)C[C@H](C)[C@@H](CN(C)C)O3)cc1	2.15% (inactive)	13.2	-1.01
CCC(=O)N1CCC2(CC1)CN(Cc1ccc(Cl)cc1)[C@@H](CO)c1[nH]c3cc(OC)ccc3c12	0.255% (inactive)	-3.27	4.57
C[C@H]1CN(C)C(=O)c2cccc(N(C)C)c2O[C@@H]1CN(C)C	-0.435% (inactive)	5.4	-1.5
COc1ccc(NC(=O)N(C)C[C@@H]2Oc3ccc(NS(=O)(=O)c4ccc(C)cc4)cc3CC(=O)N([C@@H](C)CO)C[C@H]2C)cc1	0.124% (inactive)	-3.65	1.41
Cc1ccccc1-c1cnc2c(c1)C(=O)N([C@H](C)CO)C[C@@H](C)[C@H](CN(C)C(=O)c1cccnc1)O2	2.61% (inactive)	12.8	-2.14
CCC(=O)Nc1ccc2c(c1)C(=O)N(C)[C@H]1CC[C@H](CC(=O)NCC3CCCCC3)O[C@H]1CO2	-0.704% (inactive)	-0.374	-0.863
C[C@@H]1CN([C@@H](C)CO)C(=O)c2cccc(NC(=O)Nc3ccc(F)cc3)c2O[C@H]1CN(C)Cc1ccc(-c2ccccc2)cc1	-7.51% (inactive)	-2.98	-0.352
CCCN(CC1CC1)C(=S)NC(=O)c1ccccc1Br	-22.1% (active)	-12	-8.89
CC(C)NC(=O)NCC[C@H]1CC[C@@H](NS(=O)(=O)c2ccc(Oc3ccccc3)cc2)[C@@H](CO)O1	-0.321% (inactive)	-25.1	-2
Cc1ccc(OCCCC(=O)NC(C)c2ccccc2)c(C)c1 (centres undefined)	-20.1% (active)	-9.71	4.93

Structure (SMILES)	GFP signal change (wild-type ribosome)	OD600 change [%]	RFP signal change [%]
CO[C@H]1CN(C)C(=O)c2ccc(NC(=O)c3ccccc3F)cc2OC[C@H](C)N(C(=O)c2ccccc2F)C[C@H]1C	-0.558% (inactive)	-1.65	0.417
COc1ccccc1-c1cnc2c(c1)C(=O)N([C@@H](C)CO)C[C@H](C)[C@@H](CN(C)C(C)=O)O2	3.59% (inactive)	4.33	-1.79
O=C(NNC(=S)Nc1ccc(Br)cc1Cl)c1ccco1	-55.5% (inactive)	-76.6	-26.1
CCN(CC)C(=O)c1sc2nc(-c3ccccc3)ccc2c1N	-15.6% (active)	-3.66	4.88
O=C(C1CCCC1)N1CC(=O)N2[C@H](CO)[C@H](c3ccc(Br)cc3)[C@@H]2C1	-0.977% (inactive)	-0.944	0.246
Cc1cc(C(=O)COC(=O)C2CC2)c(C)n1-c1ccc(F)cc1	-25.1% (active)	-8.48	-5.46
O=S(=O)(NCCc1csc(-c2ccccc2)n1)c1cccnc1	-11.8% (inactive)	-3.96	1.22
O=C(CCCO)N/N=C/c1cc(Br)ccc1O	-15.6% (active)	11.6	1.76
CC(NC(=O)c1ccccc1)C(=O)OCC(=O)Nc1cccc(S(=O)(=O)N2CCCC2)c1 (centres undefined)	-2.56% (inactive)	4.84	-0.0785
Cc1c(C(=O)NCCN2CCOCC2)sc2nc(-c3ccc(F)cc3)cn12	-16.9% (active)	-2.55	3.25
Cn1cnc(CCNC(=O)C[C@@H]2CC[C@H]3[C@@H](COC[C@@H](O)CN3C(=O)Nc3ccc(Cl)cc3)O2)c1	-23.1% (inactive)	-23.2	-3.05
CSc1nnc(NC(=O)c2nc(S(=O)(=O)Cc3ccc(C)cc3)ncc2Cl)s1	2.78% (inactive)	-0.98	0.486
O=C(NCc1ccc2c(c1)OCO2)c1c(O)nc2sccn2c1=O	9.79% (inactive)	1.77	0.304
O=C(C[C@@H]1CC[C@H](NC(=O)C2CCC2)[C@@H](CO)O1)NC1CCCCC1	3% (inactive)	3.16	-1.22
CCc1noc(C)c1C(=O)OCC(=O)c1ccc(NC(=O)CC(C)C)cc1	-6.83% (inactive)	-38.8	4.13
C[C@H](NC(=O)[C@H]1N[C@H]2c3ccc(-c4ccc(C(=O)N(C)C)cc4)c(=O)n3C[C@H]2[C@@H]1CO)c1ccccc1	1.87% (inactive)	7.26	-1.73
Cn1c(CCN2CCN(c3ccccn3)CC2)nc2cc(NS(=O)(=O)c3ccc(F)cc3)ccc21	-28.9% (active)	-17	3.47
O=C(Nc1ccccc1N1CCN(C(=O)c2ccccc2)CC1)c1ccco1	-8.24% (inactive)	-9.77	-0.948
C[C@H](CO)N1C[C@H](C)[C@H](CN(C)C(=O)C2CC2)OCc2ccccc2-c2ccccc2C1=O	3.14% (inactive)	2.12	-2.73
O=C(Nc1ccccc1F)N[C@@H]1C=C[C@H](CC(=O)N2CCCCC2)O[C@@H]1CO	3.61% (inactive)	6.08	-0.341
O=C(CCCN1CCc2[nH]c3ccc(F)cc3c2C1)c1ccc(F)cc1	-28.2% (active)	-21.9	3.29
